Shown are actives, neighbours in structure and some others; about 12% of the full set was active somewhere.
HP1b binding inh = HTS for Inhibitors of HP1-beta Chromodomain Interactions with Methylated Histone Tails; AlphaScreen HP1-beta / biotin-H3K9me3 peptide binding; AID 540317, 2011; Potency, µM (series often up to 114 µM), without a hit: at the highest dose activity change, negative = inhibition, most hits filed as inhibitors; Chromobox protein homolog 1 (Homo sapiens), P83916; hit rate 0.56% among 390,000; also: nearly all actives have a fitted effect of over 70% in size
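Compound inhibition of the preformed complex between 50 nM HP1-beta and 50 nM biotinylated H3K9me3 peptide was read by AlphaScreen. Buffer was PBS pH 7.4 with 0.01% Tween-20. Incubations ran 30 min at room temperature, with 10 ug/mL donor/acceptor beads.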
Sfp PPTase inh = qHTS Assay for Inhibitors of Bacillus subtilis Sfp phosphopantetheinyl transferase (PPTase); Biochemical Sfp PPTase activity, qHTS; Potency, µM, for inactives: largest response in the series, negative = inhibition, most hits filed as inhibitors; hit rate 3.5% among 310,000;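 also: the enzyme is Sfp with the accession as filed and its product quenches rhodamine fluorescence; 0% = enzyme reaction without inhibitor and -100% = no enzyme wells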
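Buffer: 50 mM Hepes-Na pH 7.6, 10 mM MgCl2, 0.01% Nonidet P-40, 0.01% BSA. Enzyme 15 nM, pre-exposed to compound 15 min; substrates then added and fluorescence change tracked over 30 min.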
TDP1 block = qHTS Assay for Inhibitors of Tyrosyl-DNA Phosphodiesterase (TDP1); recombinant TDP1, AlphaScreen DNA substrate cleavage; Potency, µM (top dose mostly 130 µM), for inactives: at the top dose activity change, negative = inhibition, hits mostly inhibitors; hit rate 0.28% among 350,000; also: % is scaled to controls: 0 for no effect and ±100 for the full control effect; nearly all actives have a fitted effect of over 40% in size
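Compounds were preincubated with Tdp1 (1 nM final) for 15 min at room temperature before substrate (15 nM final) started a 5 min reaction; beads (10 ug/ml final) were then added for 10 min before AlphaScreen detection.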
BAZ2B inh = qHTS Assay for Inhibitors of BAZ2B; Bromodomain adjacent to zinc finger domain protein 2B (Homo sapiens), Q9UIF8; AlphaScreen BAZ2B-H3K14Ac peptide displacement; Potency, µM (titrated, usually from 114 µM), without a hit: at the highest dose activity change, negative = inhibition, hits mostly inhibitors; hit rate 4.4% among 360,000; also: % is scaled to controls: 0 for no effect and ±100 for the full control effect; nearly all actives have a fitted effect of over 60% in size
Target sequence (Q9UIF8 whole entry, looked up, the tested form may be a part): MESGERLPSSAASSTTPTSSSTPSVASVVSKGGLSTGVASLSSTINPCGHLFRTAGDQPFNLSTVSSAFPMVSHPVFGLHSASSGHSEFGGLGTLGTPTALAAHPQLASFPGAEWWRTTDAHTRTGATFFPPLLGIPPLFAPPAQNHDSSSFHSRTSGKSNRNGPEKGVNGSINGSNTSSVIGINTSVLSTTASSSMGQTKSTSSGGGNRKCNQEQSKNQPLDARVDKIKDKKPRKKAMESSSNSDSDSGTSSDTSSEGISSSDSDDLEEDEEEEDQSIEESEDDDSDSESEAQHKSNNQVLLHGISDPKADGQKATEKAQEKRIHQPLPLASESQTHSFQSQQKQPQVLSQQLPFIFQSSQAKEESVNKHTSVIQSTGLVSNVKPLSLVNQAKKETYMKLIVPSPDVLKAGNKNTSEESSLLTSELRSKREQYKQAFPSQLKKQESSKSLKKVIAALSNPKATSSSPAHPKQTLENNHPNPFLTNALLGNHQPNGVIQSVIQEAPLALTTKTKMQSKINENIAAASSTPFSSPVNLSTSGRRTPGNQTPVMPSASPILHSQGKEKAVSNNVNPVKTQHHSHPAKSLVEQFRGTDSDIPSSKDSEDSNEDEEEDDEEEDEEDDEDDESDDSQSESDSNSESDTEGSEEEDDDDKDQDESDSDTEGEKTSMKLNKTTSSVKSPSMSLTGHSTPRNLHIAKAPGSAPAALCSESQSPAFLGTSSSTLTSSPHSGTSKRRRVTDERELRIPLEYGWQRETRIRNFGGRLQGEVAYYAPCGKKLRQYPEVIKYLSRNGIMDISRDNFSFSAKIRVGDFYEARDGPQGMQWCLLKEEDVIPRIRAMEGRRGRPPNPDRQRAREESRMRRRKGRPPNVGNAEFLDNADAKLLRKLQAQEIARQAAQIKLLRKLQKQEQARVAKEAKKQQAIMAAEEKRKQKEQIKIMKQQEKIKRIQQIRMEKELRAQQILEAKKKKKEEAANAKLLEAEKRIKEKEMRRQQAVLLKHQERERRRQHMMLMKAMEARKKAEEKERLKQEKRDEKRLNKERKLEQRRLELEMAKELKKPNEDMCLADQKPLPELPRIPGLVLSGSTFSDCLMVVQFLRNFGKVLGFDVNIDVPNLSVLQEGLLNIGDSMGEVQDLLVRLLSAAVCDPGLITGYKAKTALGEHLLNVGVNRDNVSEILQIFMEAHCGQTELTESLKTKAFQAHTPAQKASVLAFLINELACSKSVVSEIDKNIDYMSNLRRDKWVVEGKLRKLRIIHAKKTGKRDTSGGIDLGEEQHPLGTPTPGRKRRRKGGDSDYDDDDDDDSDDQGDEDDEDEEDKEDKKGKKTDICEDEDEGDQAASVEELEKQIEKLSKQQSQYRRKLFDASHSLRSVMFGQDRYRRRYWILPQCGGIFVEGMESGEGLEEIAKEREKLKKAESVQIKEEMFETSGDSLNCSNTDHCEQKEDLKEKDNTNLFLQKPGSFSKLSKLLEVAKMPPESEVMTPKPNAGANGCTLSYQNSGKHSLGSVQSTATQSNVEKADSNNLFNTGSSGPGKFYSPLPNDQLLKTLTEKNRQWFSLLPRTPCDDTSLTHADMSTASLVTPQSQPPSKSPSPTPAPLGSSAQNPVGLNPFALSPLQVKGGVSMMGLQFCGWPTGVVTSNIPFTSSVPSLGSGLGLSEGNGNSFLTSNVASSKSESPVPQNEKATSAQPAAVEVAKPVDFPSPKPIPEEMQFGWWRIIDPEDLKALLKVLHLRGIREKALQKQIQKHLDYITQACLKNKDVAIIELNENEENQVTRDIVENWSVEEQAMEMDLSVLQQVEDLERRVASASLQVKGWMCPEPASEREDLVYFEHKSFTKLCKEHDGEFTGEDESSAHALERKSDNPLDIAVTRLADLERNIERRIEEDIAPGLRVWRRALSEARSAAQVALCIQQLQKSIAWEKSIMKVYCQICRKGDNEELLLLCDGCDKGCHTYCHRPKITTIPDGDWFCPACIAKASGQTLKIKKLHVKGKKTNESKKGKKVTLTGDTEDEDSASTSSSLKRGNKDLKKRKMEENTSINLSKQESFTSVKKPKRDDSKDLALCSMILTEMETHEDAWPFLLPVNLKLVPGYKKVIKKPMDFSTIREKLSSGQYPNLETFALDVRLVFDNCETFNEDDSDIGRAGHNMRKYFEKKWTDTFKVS
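AlphaScreen displacement of biotin-H3(5-23)K14Ac peptide (50 nM final) from BAZ2B (50 nM final) in PBS pH 7.4, 0.01% Tween-20; complex preformed 30 min RT, then compounds (top 110 uM) 30 min RT, beads 20 min dark.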
JMJD2A Tudor = qHTS Assay for Inhibitors of JMJD2A-Tudor Domain; Potency, µM (doses to about 114 µM), for the others: at the top dose activity change, negative = inhibition, usual class: inhibitors; Lysine-specific demethylase 4A (Homo sapiens), O75164; AlphaScreen JMJD2A-Tudor / H3K4me3 peptide binding; hit rate 4.4% among 390,000; AID 504339, 2011; also: % is scaled to controls: 0 for no effect and ±100 for the full control effect; nearly all actives have a fitted effect of over 50% in size
G9a block = qHTS Assay for Inhibitors of Histone Lysine Methyltransferase G9a. Histone-lysine N-methyltransferase EHMT2 (Homo sapiens), Q96KQ7. G9a H3K9 monomethylation, AlphaScreen, 2 h. Potency, µM (highest dose often 102 µM), without a hit: at the top dose activity, negative = inhibition, most hits filed as inhibitors. hit rate 8.8% among 350,000. AID 504332, 2011; also: % is scaled to controls: 0 for no effect and ±100 for the full control effect; nearly all actives have a fitted effect of over 75% in size
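Signal arises when biotinylated H3K9 peptide, once monomethylated, bridges streptavidin donor and antibody-captured acceptor beads. Enzyme at 20 nM was preincubated 15 min with test compounds; peptide 500 nM and SAM 20 uM then reacted for 2 h.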
An asterisk follows results filed as active; ? = inconclusive; . = no result shown; ! = not active in a repeat; [ ] = another dose, or the depositor's remark. Calls follow the shape of the dose curve; as a rule, active = well fitted curve in the direction sought with a large enough effect; inconclusive = small, poorly fitted or top-dose-only effect, or another doubt; inactive = no such curve, though single readings can be large; an effect the other way counts as inactive or inconclusive. Potency is read from the fitted curve at half-maximal effect.

SMILES	HP1b binding inh	Sfp PPTase inh	TDP1 block	BAZ2B inh	JMJD2A Tudor	G9a block
COc1cc(OC)c(OC)cc1CNCCc1ccc(F)cc1	-16%	-17%	6%	-17%	63µM*	.
O=C1/C(=C/c2ccc([N+](=O)[O-])cc2)N2CCC1CC2	-11%	11%	11%	?	-31%	11µM*
O=C1Nc2ccccc2/C1=C/c1cnc[nH]1	17%	14%	7%	?	-18%	44%[59 µM]
CCC(CC)N1CCN(Cc2nc3ccccc3c(=O)n2-c2ccc(F)cc2)CC1	19%	-5%	.	-27%	-5%	13%
C[N+](=O)[O-]	.	.	3%	.	.	.
O=C1c2cccc3cc([N+](=O)[O-])cc(c23)C(=O)N1c1ccccc1O	23%	-5%	0%	?	-9%[11.4 µM]	16%[12.7 µM]
COc1cccc(N=Nc2c(O)[nH]c(=S)[nH]c2=O)c1	3%	-19%	-10%	-32%	-26%	50µM*
C=CCN1C(=O)NC(=O)C(Cc2ccc(OC)c(OC)c2)C1=O (stereo unspecified)	19%	?	-3%	3%	-2%	?
C[C@H](CO)N1C[C@H](C)[C@@H](CN(C)C(=O)Nc2ccccc2)Oc2c(NS(=O)(=O)c3ccc(F)cc3)cccc2C1=O	48%	.	4%	.	-6%	.
Fc1ccc(CNCCc2ccc3c(c2)OCO3)cc1	7%	-4%	5%	?	56µM*	50µM*
CN(CC(=O)N[C@H](CO)Cc1ccccc1)C(=O)[C@H](CCS(C)=O)NC(=O)[C@@H](N)Cc1ccc(O)cc1 (stereo partly specified)	.	15%	6%	.	.	44%[59 µM]
O=c1[nH]c(=O)n(CC2CCCO2)c(O)c1/C=C1\C=Nc2ccccc21 (stereo unspecified)	31%	-20%	1%	-29%	-26%	1.3µM*
S=c1[nH]nc(Cn2c(-c3ccccn3)nc3ccccc32)n1-c1ccc2c(c1)OCCO2	?	79µM*	.	-6%	3.2µM*	-135%[59 µM]
Cc1cc(/C=C2\C(=O)NC(=O)N(c3ccccc3F)C2=O)c(C)n1-c1cc(C(=O)O)cc(C(=O)O)c1	13µM*	-18%	.	28µM*	11µM*	10µM*
CC(=O)n1cc(C=C2C(=O)NC(=O)NC2=O)c2ccccc21	32%	22µM*	-11%	-16%	?	10µM*
O=CN1CCCCC1C1CC[C@H]2CCCCN2C1 (stereo partly specified)	.	-15%	12%[56.1 µM]	.	.	.
Cc1ccccc1N1C(=O)NC(=O)/C(=C\c2cc(Br)c(N3CCOCC3)o2)C1=O	?	-17%	-1%	?	-27%	?
C=CCn1c(C)c(C=C2C(=O)NC(=O)NC2=O)c2ccccc21	22%	-8%	.	-38%	-30%	50µM*
CN1C(=O)CCS(=O)(=O)[C@H]1c1ccc(Cl)cc1	.	3%	12%[56.1 µM]	.	.	.
CC[C@H]1CN2CCc3cc(OC)c(OC)cc3[C@H]2C[C@@H]1C[C@@H]1NCCc2cc(OC)c(OC)cc21	.	11%	-3%	.	.	20%[59 µM]
CN1CCC(O)(c2ccc(Cl)cc2)C(C(=O)c2ccc(Cl)cc2)C1 (stereo unspecified)	34%	-8%	3%	-8%	-20%	10µM*
COC(=O)NC(=C(Cl)Cl)P(=O)(c1ccccc1)c1ccccc1	33%	-2%	.	6%	-7%	2%
COP(=O)(OC)O/C(=C\Cl)c1cc(Cl)c(Cl)cc1Cl	.	.	9%	.	.	.

Screening data (PubChem)
